{"source": "PubChem BioAssay AID624405", "about": "(Broad Institute, 2012)", "note": "The whole screen tested about 1,900 compounds, of which about 250 (13%) were called active. Roughly 4% stayed inconclusive and do not appear here.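 How the source made its calls: active means fitted curve reaches 40% rescue activity at or below the top valid dose, in every test run; inconclusive means test runs disagree, some active and some inactive; inactive means every run misses the threshold or moves the wrong way.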 A selection follows. Entries with a potency or affinity are not part of this list."}
{"assay": "suppressors of statin myotoxicity in myotubes, dose response, cell-based, C2C12 myotubes, ATP luminescence, cherry pick (AID 624405);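 further: myotubes are challenged with simvastatin at 10 µM to lower ATP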", "conditions": "C2C12 myotubes + simvastatin, 48 h, scaled: DMSO wells 0, geranylgeraniol wells 100; series mostly up to 19.5 µM; rescue activity (ATP increase): at the top concentration"}
{"smiles": "CC(=O)c1cc(C#N)c(Oc2ccc(Cl)cc2Cl)nc1C", "rescue activity (ATP increase)": "17.6% (inactive)"}
{"smiles": "CC(=O)C1=C(O)C(=O)N(c2ccc(S(N)(=O)=O)cc2)C1c1ccccc1F", "note": "(stereo not drawn)", "rescue activity (ATP increase)": "9.79% (inactive)"}
{"smiles": "C[C@@H]1CN([C@H](C)CO)C(=O)c2cc(C3=CCCCC3)cnc2O[C@@H]1CN(C)C(=O)Nc1ccc(F)cc1", "rescue activity (ATP increase)": "14.7% (inactive)"}
{"smiles": "Cc1noc(C)c1NC(=O)Nc1ccc2c(c1)C(=O)N([C@@H](C)CO)C[C@@H](C)[C@@H](CN(C)C(=O)Nc1cccc3ccccc13)O2", "rescue activity (ATP increase)": "0.347% [at 21 µM] (inactive)"}
{"smiles": "CC(O)CNc1nc2ccccc2n1-c1ncnc2sc3c(c12)CCC3", "note": "(stereo not drawn)", "rescue activity (ATP increase)": "-34.9% (inactive)"}
{"smiles": "Oc1[nH]c2ccccc2c1C=NCC1CCCO1", "note": "(stereo not drawn)", "rescue activity (ATP increase)": "-6.3% (inactive)"}
{"smiles": "CCOC(=O)C1=NN(C(=O)Cc2ccccc2)C(O)(c2ccc(Cl)cc2)C1", "note": "(stereo not drawn)", "rescue activity (ATP increase)": "-31.4% (inactive)"}
{"smiles": "C[C@H]1CN([C@@H](C)CO)C(=O)Cc2cc(NC(=O)Nc3cccc4ccccc34)ccc2O[C@@H]1CN(C)Cc1ccc(C(=O)Nc2ccccc2N)cc1", "rescue activity (ATP increase)": "13.8% (inactive)"}
{"smiles": "C[C@@H]1CN([C@@H](C)CO)C(=O)Cc2cc(NC(=O)Nc3cccc4ccccc34)ccc2O[C@@H]1CN(C)Cc1ccc(C(=O)Nc2ccccc2N)cc1", "rescue activity (ATP increase)": "6.53% (inactive)"}
{"smiles": "C[C@@H]1CN([C@H](C)CO)C(=O)Cc2cc(NC(=O)Nc3cccc4ccccc34)ccc2O[C@H]1CN(C)Cc1ccc(C(=O)Nc2ccccc2N)cc1", "rescue activity (ATP increase)": "27.3% [at 16 µM] (inactive)"}
{"smiles": "C[C@@H]1CN([C@H](C)CO)C(=O)Cc2cc(NC(=O)Nc3cccc4ccccc34)ccc2O[C@@H]1CN(C)Cc1ccc(C(=O)Nc2ccccc2N)cc1", "rescue activity (ATP increase)": "-6.86% [at 21 µM] (inactive)"}
{"smiles": "CCN(CC)C(=O)c1scc2c1OCCO2", "rescue activity (ATP increase)": "-1.7% (inactive)"}
{"smiles": "CC1CC(c2ccccc2)n2nc(N3C(=O)c4ccccc4C3=O)nc2N1", "note": "(stereo not drawn)", "rescue activity (ATP increase)": "0.638% (inactive)"}
{"smiles": "Cc1nnc(SCC(=O)NCc2ccccc2)n1-c1ccccc1", "rescue activity (ATP increase)": "43.2% (inactive)"}
{"smiles": "c1ccc(CSc2nnc(-c3ccccn3)n2-c2ccccc2)cc1", "rescue activity (ATP increase)": "26.3% (inactive)"}
{"smiles": "COc1ccc(CN(C)C[C@@H]2Oc3ccc(NC(=O)Cc4ccccc4)cc3CC(=O)N([C@H](C)CO)C[C@H]2C)cc1", "rescue activity (ATP increase)": "3.11% (inactive)"}
{"smiles": "CC(=O)Nc1cccc(Nc2nc(-c3ccccc3F)nc3ccccc23)c1", "rescue activity (ATP increase)": "-35.7% (inactive)"}
{"smiles": "CCCC(=O)NC(=S)Nc1cccc(C(C)=O)c1", "rescue activity (ATP increase)": "-8.31% (inactive)"}
{"smiles": "CCN(C(=O)COC(=O)c1cnc(C)cn1)C1CCCCC1", "rescue activity (ATP increase)": "-7.24% (inactive)"}
{"smiles": "Cc1cc(C)c2c(c1)/C(=N/NS(=O)(=O)c1ccccc1)CCC2", "rescue activity (ATP increase)": "-46.4% (inactive)"}
{"smiles": "Cc1ccccc1N(CC(=O)NC1CCCC1)C(=O)CS(=O)CC(=O)Nc1ccc2c(c1)OCO2", "note": "(stereo not drawn)", "rescue activity (ATP increase)": "15.3% (inactive)"}
{"smiles": "CC1CCN(S(=O)(=O)c2ccc3ccccc3c2)CC1", "rescue activity (ATP increase)": "60.1% (inactive)"}
{"smiles": "CC(C)C(=O)Nc1cc(S(=O)(=O)N2CCOCC2)ccc1N1CCCCC1", "rescue activity (ATP increase)": "-33.9% (inactive)"}
{"smiles": "OCCNCc1cccc(-c2ccccc2)c1O", "rescue activity (ATP increase)": "14.2% (inactive)"}
{"smiles": "O=C(NCc1ccco1)C1CCN(C(=O)c2cc3sccc3n2Cc2ccc(F)cc2)CC1", "rescue activity (ATP increase)": "36.2% (inactive)"}
{"smiles": "CC(C)Oc1ccc(C(=O)NCc2ccco2)cc1", "rescue activity (ATP increase)": "-11.3% (inactive)"}
{"smiles": "O=C(CN(c1ccc(F)cc1)S(=O)(=O)c1ccccc1)NCc1ccco1", "rescue activity (ATP increase)": "6.02% (inactive)"}
{"smiles": "O=C(c1ccco1)N1CCN(C(=O)c2cc3sccc3n2Cc2ccccc2)CC1", "rescue activity (ATP increase)": "18% (inactive)"}
{"smiles": "CCN1CCN(c2ccc(NC(=O)Cc3ccccc3)cc2)CC1", "rescue activity (ATP increase)": "-4.12% (inactive)"}
{"smiles": "O=S(=O)(c1cccc2nsnc12)N1CCOCC1", "rescue activity (ATP increase)": "28.7% (inactive)"}
{"smiles": "COc1ccc(NC(=O)Nc2ccc3c(c2)C(=O)N([C@H](C)CO)C[C@@H](C)[C@@H](CN(C)Cc2ccc(C(F)(F)F)cc2)OCCCC[C@@H](C)O3)cc1", "rescue activity (ATP increase)": "-2.15% (inactive)"}
{"smiles": "CCC(C)(NC(=O)CNC(C)=O)C(=O)NC1CCCCC1", "note": "(stereo not drawn)", "rescue activity (ATP increase)": "1.71% (inactive)"}
{"smiles": "COc1ccc(C#Cc2cnc3c(c2)C(=O)N([C@@H](C)CO)C[C@@H](C)[C@H](CN(C)C(=O)Nc2cccc(OC)c2)O3)cc1", "rescue activity (ATP increase)": "17.4% (inactive)"}
{"smiles": "CCOCCn1c(COc2ccccc2)nc2ccccc21", "rescue activity (ATP increase)": "17.6% (inactive)"}
{"smiles": "CCOC(=O)c1ccc2c(c1)nc(COc1ccc(OC)cc1)n2CC", "rescue activity (ATP increase)": "-4.99% (inactive)"}
{"smiles": "O=C(CCCCCn1c(=O)[nH]c2ccsc2c1=O)NCc1ccc(F)cc1", "rescue activity (ATP increase)": "1.05% (inactive)"}
{"smiles": "CCc1ccc(NC(=O)c2cc(-c3cccs3)on2)cc1", "rescue activity (ATP increase)": "-4.74% (inactive)"}
{"smiles": "CCOC(=O)/C=C(\\C)Nc1cc(C)nn1-c1ccccc1", "rescue activity (ATP increase)": "10.6% (inactive)"}
{"smiles": "C[C@@H]1CN([C@H](C)CO)C(=O)c2cc(NC(=O)Cc3cn(C)c4ccccc34)ccc2O[C@H]1CN(C)S(=O)(=O)c1cccs1", "rescue activity (ATP increase)": "14.4% (inactive)"}
{"smiles": "O=C(NCc1ccco1)C(c1ccc(F)cc1)N(Cc1cccnc1)C(=O)Cn1nnc2ccccc21", "note": "(stereo not drawn)", "rescue activity (ATP increase)": "-5.93% (inactive)"}
{"smiles": "C[C@@H]1CN([C@@H](C)CO)C(=O)Cc2cc(NC(=O)CCCCCC(=O)Nc3ccccc3N)ccc2O[C@H]1CN(C)Cc1ccc(C(F)(F)F)cc1", "rescue activity (ATP increase)": "16% (inactive)"}
{"smiles": "C[C@@H]1CN([C@H](C)CO)C(=O)Cc2cc(NC(=O)CCCCCC(=O)Nc3ccccc3N)ccc2O[C@@H]1CN(C)Cc1ccc(C(F)(F)F)cc1", "rescue activity (ATP increase)": "11% [at 16 µM] (inactive)"}
{"smiles": "C[C@@H]1CN([C@H](C)CO)C(=O)Cc2cc(NC(=O)CCCCCC(=O)Nc3ccccc3N)ccc2O[C@H]1CN(C)Cc1ccc(C(F)(F)F)cc1", "rescue activity (ATP increase)": "40.4% (inactive)"}
{"smiles": "C[C@@H]1CN([C@@H](C)CO)C(=O)Cc2cc(NC(=O)CCCCCC(=O)Nc3ccccc3N)ccc2O[C@@H]1CN(C)Cc1ccc(C(F)(F)F)cc1", "rescue activity (ATP increase)": "13.1% [at 21 µM] (inactive)"}
{"smiles": "Cc1cc(C)c2c(CN3CCN(Cc4ccc5c(c4)OCO5)CC3)cc(=O)oc2c1", "rescue activity (ATP increase)": "3.37% (inactive)"}
{"smiles": "C[C@H](CO)N1C[C@H](C)[C@@H](CN(C)Cc2ccc(C(F)(F)F)cc2)Oc2ccc(NS(=O)(=O)c3ccc(Cl)cc3)cc2CC1=O", "rescue activity (ATP increase)": "12.9% (inactive)"}
{"smiles": "C[C@@H]1CCCCO[C@@H](CN(C)Cc2ccc(C(F)(F)F)cc2)[C@H](C)CN([C@@H](C)CO)C(=O)c2cc(NS(=O)(=O)c3cccs3)ccc2O1", "rescue activity (ATP increase)": "-14.7% (inactive)"}
{"smiles": "Cc1ccc(-c2cnc3c(c2)C(=O)N([C@H](C)CO)C[C@H](C)[C@@H](CN(C)C(=O)Cc2ccccc2)O3)cc1", "rescue activity (ATP increase)": "24.1% (inactive)"}
{"smiles": "CCC(C)(C)NC(=O)CN(C(=O)CNS(=O)(=O)c1ccccc1)c1ccccc1", "rescue activity (ATP increase)": "7.7% (inactive)"}
{"smiles": "COc1ccc(CN2[C@@H](CO)[C@@H]3c4ccccc4N(C(=O)c4ccccc4)C[C@@H]32)cc1", "rescue activity (ATP increase)": "-25.7% (inactive)"}
{"smiles": "CC(C)CC(c1nnnn1C1CCCC1)N1CCN(c2ccccc2F)CC1", "note": "(stereo not drawn)", "rescue activity (ATP increase)": "-4.36% (inactive)"}
{"smiles": "Fc1ccc(C(c2nnnn2C2CCCC2)N2CCN(Cc3ccccc3)CC2)cc1", "note": "(stereo not drawn)", "rescue activity (ATP increase)": "-29.7% (inactive)"}
{"smiles": "Cc1ccc(NS(=O)(=O)c2ccc(C)c(C(=O)N3CCN(C)CC3)c2)cc1", "rescue activity (ATP increase)": "8.73% (inactive)"}
